In the library only some 1.4% were active in any assay of this set; here they are far more common.
V-ATPase pH: yeast V-ATPase proton transport regulation by pHLuorin. 0.37% of 350,000 active. AID 504577. response, % at 10 µM. S. cerevisiae, pHLuorin cytosolic pH fluorescence; in the data active = response mostly above about 7.3%, no sharp cut-off; inactive = mostly below about 5.4%; note: actives read high
Wee1 stabilizer: blocks degradation of human Wee1 kinase; P30291; HeLa Luc-Wee1K328M stability, luciferase luminescence; 100% = proteasome inhibitor MG132 effect; reporter increase, % at 5 µM; 1.2% of 220,000 active; AID 1321;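 active = activation above the mean of all tested compounds plus 3 SD, set per screening run, cut at about 8.8% in these data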;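 note: cells exposed to compound for 20 h before luminescence read; 0% = DMSO alone and 100% = MG132 at 30 µM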
Target sequence (P30291 whole entry K328M): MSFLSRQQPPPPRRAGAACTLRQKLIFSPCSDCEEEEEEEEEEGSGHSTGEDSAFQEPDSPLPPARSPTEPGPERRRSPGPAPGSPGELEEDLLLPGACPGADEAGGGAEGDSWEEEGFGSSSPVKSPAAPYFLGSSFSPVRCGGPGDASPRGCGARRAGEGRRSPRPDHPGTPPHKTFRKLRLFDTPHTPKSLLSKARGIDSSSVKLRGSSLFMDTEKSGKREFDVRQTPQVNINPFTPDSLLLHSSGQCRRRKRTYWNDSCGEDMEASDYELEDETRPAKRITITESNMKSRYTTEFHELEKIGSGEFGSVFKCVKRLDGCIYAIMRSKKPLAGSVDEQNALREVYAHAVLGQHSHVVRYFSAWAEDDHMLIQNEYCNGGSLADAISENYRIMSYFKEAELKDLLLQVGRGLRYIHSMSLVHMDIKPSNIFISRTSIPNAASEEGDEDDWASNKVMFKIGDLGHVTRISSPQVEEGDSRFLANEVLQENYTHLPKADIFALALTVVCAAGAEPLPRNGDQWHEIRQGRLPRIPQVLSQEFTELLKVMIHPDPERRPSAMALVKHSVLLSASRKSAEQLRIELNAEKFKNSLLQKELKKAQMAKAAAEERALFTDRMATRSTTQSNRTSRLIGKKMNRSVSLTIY
HSV augment: HSV replication enhancement; maximum fold increase; HSV replication augmentation in cells, fold increase; 0.005% of 220,000 active; in the data active = maximum fold increase above about 1.5; tested in PC3 cells
L929 necroptosis: blocks zVAD induced death of L929 cells | L929 zVAD necroptosis rescue, ATP luminescence, 24 h; with zVAD 60 µM | viability rescue, % at 10 µM | 0.38% of 220,000 active;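 active = activation, scaled between plate controls, above about 75%, limit read from the data; inactive = activation under that limit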;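 note: 0% = zVAD with DMSO and 100% = DMSO alone without zVAD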
TNF death inh: inhibitors of TNF-alpha induced necroptosis in Jurkat FADD-/- cells; 0.068% of 220,000 active; activation (protection from cell death), % at 10 µM; AID 463075; Jurkat FADD-/- TNF necroptosis rescue, ATP luminescence, 24 h; 0 = TNF only, 100 = no-TNF cells;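 active = activation, meaning protection from cell death, of at least 50% relative to plate controls; inactive = activation below 50%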;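 note: necroptosis triggered by 40 ng/mL TNF-alpha added together with compound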
An asterisk follows results filed as active; i = inactive; ? = inconclusive; nt = no result shown.

SMILES | V-ATPase pH | Wee1 stabilizer | HSV augment | L929 necroptosis | TNF death inh
CC(C)Oc1cccc(-c2cc(C(=O)N3CCN(c4ncccn4)CC3)c3ccccc3n2)c1 | -1 | 9.3* | i | 1 | 0
COc1cccc(CC(NC(C)=O)C(=O)NC2CCN(c3nc(C)cc(C)c3C#N)CC2)c1 (stereo not drawn) | 0 | 0 | i | 0 | -4
Cc1ccccc1NC(=O)c1cc(S(=O)(=O)N2CCCCC2)ccc1N1CCOCC1 | -3 | nt | nt | nt | nt
Cc1nc(-c2ccccc2OC(F)(F)F)[nH]c(=O)c1Cl | 7 | 9.2* | i | 0 | 0
CN(C)CCC(c1ccccc1)c1ccccn1 (stereo not drawn) | 2 | 16* | i | -2 | 1
Cc1nnc(SCCn2c(N3CCC(Cc4ccccc4)CC3)nc3c2c(=O)[nH]c(=O)n3C)s1 | nt | -2 | i | 0 | -7
CCc1cccc(NC(=O)CN(C)S(=O)(=O)c2cccc3cccnc23)c1 | -6 | -2 | i | 0 | -2
COc1ccc(-n2ncc3c(N4CCC(C(N)=O)CC4)ncnc32)cc1 | 5 | 2 | i | 1 | 0
C/C(=N\NC(=O)c1cc(-c2ccc(Cl)s2)[nH]n1)c1ccncc1 | 1 | nt | nt | nt | nt
CC1CN(S(=O)(=O)c2cccc(C(=O)OC(C)C(=O)NC3CCCCC3C)c2)CC(C)O1 (stereo not drawn) | 6 | nt | nt | nt | nt
Fc1ccccc1Oc1nc(-c2ccncc2)nc2ccccc12 | -3 | 8.9* | i | 4 | 1
CCOC(=O)c1c(S(=O)(=O)NCc2ccc(OC)cc2)c(C)n(C)c1C | -1 | nt | nt | nt | nt
Nc1nc(CN2CCN(c3ccccc3F)CC2)nc(Nc2ccc3c(c2)OCCO3)n1 | 16* | -2 | i | 0 | 1
COc1cc(/C=N/NC(=O)COc2ccc(-n3cnnn3)cc2)ccc1OCC(N)=O | -2 | 9.2* | i | 0 | 0
Cc1ccccc1Nc1nc(N)nc(CSc2nnnn2-c2ccccc2)n1 | 13* | -1 | i | 2 | 1
COCCn1c(-c2ccc(NC(C)=O)cc2)nc2c1c(=O)[nH]c(=O)n2CC(C)C | -2 | nt | nt | nt | nt
CCOc1ccc(-c2nnn(CC(=O)Nc3cc(OC)cc(OC)c3)n2)cc1OCC | -6 | 5 | i | 4 | 1
CCOC(=O)C1(Cc2cccc(F)c2)CCN(CC(O)CO)CC1 (stereo not drawn) | 3 | 10* | i | 0 | 2
CC(=O)N1CCN(c2ccccc2NC(=O)c2cc(Br)ccc2Cl)CC1 | 18* | 0 | i | 0 | -1
Cc1ccc2nc(/C(C#N)=C\c3ccc(N4CCOCC4)o3)[nH]c2c1 | 3 | 9.4* | ? | 0 | -1
O=C(Nc1nnc(-c2ccccn2)o1)c1cccc(Cl)c1 | -3 | 5 | i | 1 | 1
CCOc1ccc(NC(=O)CN(C)C(=O)C(C)N2C(=O)c3ccccc3C2=O)cc1OCC (stereo not drawn) | 1 | nt | nt | nt | nt
O=C(Cc1ccc(F)cc1)Nc1ccccc1Sc1ccccc1 | 16* | 4 | i | -1 | 0
Cc1ccccc1/C=N/Nc1nc2ccccc2[nH]1 | -5 | 6 | i | 38 | 8
O=C(O)[C@H](Cc1c[nH]c2ccccc12)Nc1ncccc1[N+](=O)[O-] | 2 | nt | nt | nt | nt
SMILES | V-ATPase pH | Wee1 stabilizer | HSV augment | L929 necroptosis | TNF death inh
Cc1ccc(NC(=O)c2ccccc2)s1 | -2 | 9.7* | i | 0 | -4
Clc1ccc(C2=NNC(=NCc3ccccc3)SC2)cc1 | 1 | 2 | i | 73 | 56*
Nc1c(C(=O)N/N=C/c2cccnc2)cnn1-c1ccccc1 | -1 | 9.6* | i | 5 | 1
Cc1ccccc1NS(=O)(=O)c1ccc(N2CCCC2=O)cc1 | -1 | 10* | i | 0 | -6
CC1(C)NC(=O)N(CC(=O)OCC(=O)N2CCN(S(=O)(=O)c3ccccc3)CC2)C1=O | 5 | nt | nt | nt | nt
Cc1oc(-c2ccccc2)nc1C(=O)N1CCN(c2ccc(F)cc2)CC1 | -1 | 2 | i | 0 | 1
CCCCNC(=O)COC(=O)c1ccc(F)cc1Cl | 1 | -2 | i | 1 | 0
Cc1cc(C(=O)N/N=C/c2c(C)nn(-c3ccccc3)c2C)c(C)o1 | 12 | 1 | i | 1 | 3
Cc1ccc(S(=O)(=O)Nc2ccc(O)c(Sc3ncn[nH]3)c2)cc1 | 1 | -2 | i | 1 | 1
COc1ccc2c(c1)O[C@H](c1ccc3c(c1)OCO3)[C@@H](O)C2=O | 1 | -1 | i | 79* | 2
O=C(CBr)Nc1c2c(nn1-c1ccccc1)CSC2 | 11* | nt | nt | nt | nt
Cc1ccc(CN2CCNC(=O)C2CC(=O)NCCCn2ncc3ccccc32)o1 (stereo not drawn) | 5 | 15* | i | -1 | -2
COC(=O)C(NNc1ccccc1C)(NC(=O)c1ccc(F)cc1)C(F)(F)F (stereo not drawn) | 8.7* | -1 | i | -1 | 0
O=C(CNC(=O)c1cccs1)NCC(=O)OCc1c(F)cccc1Cl | -3 | 9.0* | i | 5 | -1
Cc1c(Cc2ccccc2)c(=O)oc2cc(OCC(=O)NCC(O)c3ccccc3)ccc12 (stereo not drawn) | 0 | nt | nt | nt | nt
c1ccc(-c2noc(-c3cccc4ccccc34)n2)nc1 | 1 | 9.1* | i | 0 | -3
Cc1cccc(C(=O)Nc2cccc(Br)c2)c1[N+](=O)[O-] | 1 | -1 | i | 2 | 1
Fc1ccc(NC(=S)Nc2cccnc2)c(Cl)c1 | 1 | 1 | i | 1 | -1
Cc1ccc(OCC(=O)N/N=C/c2cccnc2)cc1C | -5 | nt | nt | nt | nt
COc1ccccc1C(=O)N(NC(=O)Oc1ccccc1)C(C)(C)C | 2 | -4 | i | 0 | 2
CCC(=O)Nc1nc2ccc(S(C)(=O)=O)cc2s1 | -1 | 2 | i | 63 | -6
COc1ccccc1NC(=O)CON=C(N)CC(=O)NC1CCCCC1 | -2 | nt | nt | nt | nt
COc1ccc2nc(SCC(=O)c3ccco3)[nH]c2c1 | -2 | 9.1* | i | 1 | -1
O=C(Nc1nc2ccc(S(=O)(=O)N3CCCC3)cc2s1)C1CCCCC1 | 2 | 11* | nt | 0 | -7
Cc1ccc2nc(/C(C#N)=C\c3ccc([N+](=O)[O-])o3)[nH]c2c1 | 86* | 1 | nt | 41 | -9
SMILES | V-ATPase pH | Wee1 stabilizer | HSV augment | L929 necroptosis | TNF death inh
COc1ccc(Cl)cc1NC(=O)CN(C)C(=O)c1cc2ccccc2cc1O | -3 | nt | nt | nt | nt
CC(COC(=O)c1ccccc1)(COC(=O)c1ccccc1)/[N+]([O-])=C/c1ccccc1 | 9 | -2 | i | 0 | 0
O=C(CCC(=O)N1CCN(c2ccccc2F)CC1)c1ccc(F)cc1 | 1 | 4 | i | 0 | 4
C=CCc1c(N(CC)CC)nc(C)[nH]c1=O | 3 | 9.3* | i | 0 | 2
O=C1CC(N2CCN(c3ccc(C(=O)c4ccc(F)cc4)cc3)CC2)C(=O)N1 (stereo not drawn) | 4 | 8.9* | i | 0 | 0
CCCOC(=O)COC(=O)c1ccccc1NC(=O)c1ccccc1 | 20* | 0 | i | 1 | 3
O=C(Nc1nc(COc2ccccc2)cs1)C1CCC1 | 2 | 9.3* | i | 0 | -2
